# Bioassay records (PubChem BioAssay)
# MPTP inh = blocks calcium-induced mitochondrial swelling | inhibition, % at 10 µM | isolated mouse mitochondria, Ca2+ swelling absorbance, 30 min | actives 1.4% (n = 360,000);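 active = inhibition of 50% or more, scaled per plate between neutral and stimulator controls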;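 note: 0% = DMSO wells given calcium and 100% = 1 mM EGTA wells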
# CSC inhib = cancer stem cell inhibition. cancer stem cell-like cells viability, luminescence. inhibition, % at 7.5 µM. actives 1.1% (n = 300,000); in the data active = inhibition above about 75%; tested in HMLE shEcad cells
# Beta apoptosis = beta cell apoptosis inhibition. actives 0.8% (n = 300,000). AID 435005. INS-1E cytokine-induced death, ATP luminescence, 48 h; percent of positive-control rescue, neutral wells zero. protection from apoptosis, % (no concentration beside the values);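 active = Every replicate reaches about 75%, or at least half do and their mean reaches it too, limit read from the data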;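 note: 0% = cytokine-treated negative control wells and 100% = positive control rescue; higher means more ATP so stronger rescue from cytokine killing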
# Calb FLC = C. albicans growth modulation with fluconazole. growth inhibition, % (no concentration beside the values). actives 0.57% (n = 300,000). C. albicans CaCi-2 (fluconazole-resistant clinical isolate) + fluconazole, Alamar Blue growth, 48 h;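 active = growth inhibition above about 58% in most replicates, limit read from the data, passing the limit was not always enough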;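 note: all wells also contain fluconazole at 8 µg/ml as a sub-toxic cotreatment; 0% = median of DMSO wells and 100% = median of geldanamycin control wells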
# Mdm2 MdmX PPI = human Mdm2/MdmX binding inhibition. inhibition, % at 8 µM. AID 485346. SaOS-2 split-luciferase Mdm2/MdmX complementation, luminescence. actives 3% (n = 330,000);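 active = inhibition of at least 50% at 8 µM in the primary screen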
# Mdm2-MdmX conf = human Mdm2/MdmX binding inhibition, confirmed; shares compounds with Mdm2 MdmX PPI; luminescent assay; inhibition, % at 8 µM; actives 55% (n = 10,000); in the data active = inhibition above about 40%
# Full FLuc ctr = counter-screen for Mdm2/MdmX inhibitors: full-length luciferase; shares compounds with Mdm2 MdmX PPI; SaOS-2 full-length luciferase counterscreen, luminescence; inhibition, % at 8 µM; actives 77% (n = 6,200); AID 504607;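 active = mean inhibition at 8 µM reaching about 37%, which flags the compound as non-specific, limit read from the data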;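 note: p53-null SaOS-2 cells with luciferase driven by a doxycycline-inducible promoter; compound on cells about two nights before reading with doxycycline added after day one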
# * = called active by the depositor; ? = inconclusive; · = no result given. Shown are actives, neighbours in structure and some others; about 4.8% of the full set was active somewhere.
SMILES,MPTP inh,CSC inhib,Beta apoptosis,Calb FLC,Mdm2 MdmX PPI,Mdm2-MdmX conf,Full FLuc ctr
O=C(C[C@@H]1CC[C@H](NS(=O)(=O)c2ccccc2F)[C@@H](CO)O1)NCCCN1CCOCC1,0,·,·,·,·,·,·
Cc1nc(SCC(=O)Nc2ccc(CN3CCCC3)cc2)c2c(C)c(C)sc2n1,-1,·,16,·,84*,37,64*
Cc1cccc(N2CCN(C(=O)Cc3cn(C)c4ccccc34)CC2)c1C,0,33,·,2,53*,43*,55*
Cc1oc(-c2ccc(Cl)cc2)cc1C(=O)/C(C#N)=C/Nc1ccccc1,4,5,-3,-6,62*,10,·
O=C(/C=C/c1ccc(Br)cc1)c1ccc(NC2=NCCCS2)cc1,18,·,36,11,101*,39,77*
CCOc1cc(C2c3c(n[nH]c3C)C(=O)N2c2ccc(C)cc2)ccc1O (stereo not drawn),2,-15,-3,22,4,·,·
CCCCOc1ccc(-c2cc(C(=O)NNC(=S)NCC)c3ccccc3n2)cc1,34,100*,80*,72,80*,74*,127*
Cc1ccc(S(=O)(=O)N2C[C@H]3C(=O)C[C@@H](c4ccccc4)N(S(=O)(=O)c4ccc(Br)cc4)[C@H]3C[C@H]2c2ccccc2)cc1,1,·,·,·,·,·,·
O=Cc1ccc(O)c2ncccc12,-29,·,·,94*,56*,34,·
Cc1c(Cl)cccc1NC(=S)NCCc1ccc(F)cc1,32,-6,0,-12,14,·,·
O=C(CCCc1ccccc1)NCCc1ccccc1,2,-6,-8,0,-18,·,·
CCN(CC)c1ccc2c(Cl)c(Br)c(=O)oc2c1,3,?,-1,5,100*,44*,3
Cc1ccc(C)c(NC(=S)NC(NC(=O)N(C)C)C(Cl)(Cl)Cl)c1 (stereo not drawn),-1,-10,-10,7,14,·,·
O=C(NNC(=O)c1ccc(Br)cc1)c1ccncc1,0,-4,1,14,-27,·,·
O=C(NCC1CCCO1)c1cc2c([nH]c3ccccc32)c(-c2cccc(Br)c2)n1 (stereo not drawn),-1,34,58,-5,62*,36,63*
N#C/C(=C\c1cn(Cc2ccccc2)c2ccccc12)C(=O)NCc1ccco1,0,32,-14,10,4,·,·
CCCc1cc(C(=O)Nc2cc(OC)ccc2OC)cs1,-1,-4,-5,-12,10,·,·
O=C(NCc1ccccc1)c1c(Cl)nc(Cl)c(Cl)c1Cl,1,68,-10,-13,100*,94*,53*
Cc1cc(C(=O)N2CCC2(C)C(=O)NCC(C)(C)C)nn1C (stereo not drawn),0,·,·,·,·,·,·
Cc1nnc(NC(=O)c2nc(S(=O)(=O)Cc3ccccc3C)ncc2Cl)s1,0,85*,-38,-2,95*,71*,52*
COc1ccc(CNCC(O)(c2ccccc2)c2ccc(Cl)cc2)cc1 (stereo not drawn),11,10,8,-20,50*,4,·
COc1ccc(CN(C(=O)c2ccco2)c2ccc(C)c(C)c2)cc1,-3,9,-4,1,58*,57*,60*
CCCn1nc(C(=O)Nc2cc(OCC)c(N3CCOCC3)cc2OCC)c2ccccc2c1=O,1,·,·,·,·,·,·
Oc1ccccc1/C=N/[n+]1ccccc1,1,1,2,-7,53*,53*,121*
NS(=O)(=O)c1ccc(NC(=O)c2ccc(S(=O)(=O)N3CCc4ccccc43)cc2)cc1,1,4,-3,-11,6,·,·
SMILES,MPTP inh,CSC inhib,Beta apoptosis,Calb FLC,Mdm2 MdmX PPI,Mdm2-MdmX conf,Full FLuc ctr
CN(c1cc(Cl)c2c(c1)OCO2)c1cc2c(c3c1ccn3C)C1CCC2C1 (stereo not drawn),4,·,·,·,·,·,·
c1ccc2c(-c3ccc(OCCN4CCCCC4)cc3)c(-c3ccsc3)sc2c1,0,103*,7,·,68*,25,·
Cc1ccc(CNC(=O)Nc2ccc(Cl)cc2)cc1,11,0,0,-1,14,·,·
Nc1nnc(SCC(=O)NC2CCCCC2)s1,-3,-15,-1,5,13,·,·
Cc1ccc(NC(C(=O)c2ccccc2)c2ccccc2)cc1 (stereo not drawn),0,·,·,·,·,·,·
N=c1n(CCN2CCCC2)c2ccccc2n1CC(O)c1ccc(Cl)c(Cl)c1 (stereo not drawn),-2,32,4,-26,96*,99*,104*
COc1ccc(C2CC(c3cccs3)=NN2C(=O)CSC2=NCCS2)cc1 (stereo not drawn),0,19,-2,10,54*,14,·
COc1ccc(/C=N\NC(=O)c2ccccc2OC)cc1COc1c(F)c(F)c(F)c(F)c1F,0,11,0,5,5,·,·
CC(C)N(CC#CCC(O)(c1ccccc1)C1CCCC1)CCO (stereo not drawn),-1,4,-4,-22,5,·,·
CCOc1ccc(-c2nn(-c3ccccc3)cc2/C=C2\SC(N)=NC2=O)cc1C,0,33,10,3,67*,22,·
Cc1cc(C(=O)N/N=C/c2cc(Br)cc(Br)c2OC(=O)c2cccc(F)c2)n[nH]1,0,?,97*,-8,51*,64*,43*
COC(=O)C1=C(C)N(Cc2ccccc2)C(=NCc2cc(OC)c(OC)c(OC)c2)N[C@H]1c1cccc(F)c1,4,-2,-4,-5,62*,22,·
Cc1cc2nc(-c3ccccc3Br)n(/C=C(\c3ccccc3)n3c(=O)[nH]c4ccccc43)c2cc1C,1,·,·,·,·,·,·
CCc1ccc(N2C(=O)C(Cl)=C(Nc3ccc(C(=O)N4CCCC4)cc3)C2=O)cc1,0,·,-14,·,95*,95*,39*
COc1ccc(-c2ccc([C@H]3[C@H]4C=CC[C@@H](C)[C@@H]4C(=O)N3Cc3ccccc3)c(F)c2)cc1C,3,36,2,4,29,·,·
CC(=O)c1ccc(N2CCN(C(=O)c3cc(-c4ccncc4)nc4ccc(Cl)cc34)CC2)cc1,-1,1,3,-7,63*,30,·
Cc1ccc(-n2c(COc3c(C)cccc3C)nnc2SCC(=O)Nc2nccs2)cc1,-2,-3,-3,6,-27,·,·
O=C1C=C(c2ccc(Cl)c(C(F)(F)F)c2)C[C@@H](c2ccc(Cl)cc2)C1,1,116*,0,·,32,·,·
